Measurements: PubChem BioAssay
The source made the active and inactive calls.

Experiments:
[1] = E. coli DRC41 culture turbidity changes, primary screen, E. coli filamentation inducer project, strain DRC41, OD650, 48 h (AID 1152);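 note: E. coli MC1000 strain DRC41 lacking acrAB efflux pump and sulA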; conditions: E. coli DRC41 (acrAB sulA), higher = more signal, called active from +8 up or from −8 down
[2] = small-molecule binders of probe aLefty1, primary screen, biochemical, small-molecule microarray, 635/667 nm fluorescence (AID 1153); conditions: higher = more signal;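 note: score merges spot fluorescence with signal-to-noise ratio from the scanned slide images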
[3] = PSAC antagonists in infected red cells, primary screen, cell-based, P. falciparum Indochina, OD700, 1 h (AID 1154); conditions: P. falciparum Indochina infected RBC osmotic lysis, higher = more signal, called active from +8 up or from −8 down
[4] = PSAC antagonists in infected red cells, primary screen, cell-based, P. falciparum Indochina, OD700, 2 h (AID 1155);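 note: lysis reports solute entry through the parasite surface anion channel PSAC; channel blockers reduce lysis of infected cells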; conditions: P. falciparum Indochina infected erythrocytes, osmotic lysis OD700; higher = more signal, called active from +8 up or from −8 down
[5] = osmotic lysis modulators in infected erythrocytes, primary screen, PSAC antagonist project, cell-based, P. falciparum Indochina, OD700, 3 h (AID 1156); conditions: higher = more signal, called active from +8 up or from −8 down
[6] = PSAC antagonists in infected red cells, primary screen, cell-based, P. falciparum Indochina, OD700, 18 h (AID 1157); conditions: P. falciparum Indochina infected erythrocytes, osmotic lysis OD700, 18 h; higher = more signal, called active from +8 up or from −8 down
[7] = modulators of S6 phosphorylation in cells, primary screen, cell-based, A549, cytoblot, luminescence, serum-stimulated (AID 1158); conditions: A549 phospho-S6 cytoblot, 5 h, higher = more signal;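 note: serum-stimulated A549 lung adenocarcinoma cells; signal is phosphorylated S6 detected by cytoblot immunostaining with HRP secondary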
[8] = target: NADPH oxidase 2 (Homo sapiens) (UniProt P04839); test: NOX2-dependent H2O2 signal modulators, primary screen, NOX inhibitor project, cell-based, HEK293-NOX2, PMA-stimulated, Amplex Red fluorescence (AID 1159); conditions: 45 min, higher = more signal, called active from +8 up or from −8 down; note: test concentration not given here
[9] = target: NADPH oxidase 4 (Homo sapiens) (UniProt Q9NPH5); test: NOX4-dependent H2O2 signal modulators, primary screen, NOX inhibitor project, cell-based, HEK293-NOX4, tetracycline-induced, Amplex Red fluorescence (AID 1160); conditions: 45 min, higher = more signal, called active from +8 up or from −8 down
[10] = target: NADPH oxidase 5 (Homo sapiens) (UniProt Q96PH1); test: NOX5-dependent H2O2 signal modulators, primary screen, NOX inhibitor project, cell-based, HEK293-NOX5, Amplex Red fluorescence (AID 1161); conditions: HEK293-NOX5, ionomycin, 45 min, higher = more signal
[11] = A549 cell viability effects, profiling panel, calcein-AM fluorescence, 48 h, basal (AID 1162); conditions: higher = more signal; note: test concentration not given here
[12] = adipocyte viability effects, profiling panel, cell-based, 3T3-L1 adipocytes, calcein-AM fluorescence, 48 h, basal (AID 1163); conditions: 3T3-L1 adipocytes viability, higher = more signal; note: test concentration not given here
[13] = HepG2 cell viability effects, profiling panel, calcein-AM fluorescence, 48 h, basal (AID 1164); conditions: higher = more signal; note: test concentration not given here
[14] = MM1S cell viability effects, profiling panel, calcein-AM fluorescence, 48 h, basal (AID 1165); conditions: higher = more signal;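 note: viability of MM1S multiple myeloma cells under basal unstimulated conditions; test concentration not given here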
[15] = basal RPMI8226 viability, no added stimulus, profiling panel, cell-based, calcein-AM fluorescence, 48 h, PK04 Diversity Set (AID 1166); conditions: RPMI8226 myeloma viability, higher = more signal;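 note: cells grown under basal conditions without added stimulus; test concentration not given here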
[16] = basal HepG2 mitochondrial membrane potential changes, profiling panel, cell-based, JC-1 fluorescence, 24 h, 100 nL compound (AID 1167); conditions: higher = more signal; note: test concentration not given here
[17] = basal 3T3-L1 adipocyte mitochondrial potential changes, profiling panel, cell-based, JC-1 fluorescence, 3T3-L1 adipocytes, 24 h, 100 nL compound (AID 1168); conditions: JC-1 mitochondrial fluorescence, higher = more signal, called active from +8 up or from −8 down; note: test concentration not given here
[18] = basal RPMI8226 mitochondrial membrane potential changes, profiling panel, cell-based, JC-1 fluorescence, 24 h, 100 nL compound (AID 1169); conditions: RPMI8226 myeloma, JC-1 mitochondrial potential fluorescence, higher = more signal; note: test concentration not given here
[19] = basal MM1S mitochondrial membrane potential changes, profiling panel, cell-based, JC-1 fluorescence, 24 h, 100 nL compound (AID 1170); conditions: higher = more signal; note: test concentration not given here
[20] = A549 lung cancer cell viability effects, profiling panel, resazurin fluorescence, 24 h, PK04 Diversity Set (AID 1171); conditions: higher = more signal, called active from +8 up or from −8 down; note: test concentration not given here

NADPH oxidase 4 (Homo sapiens), sequence (Q9NPH5 whole entry, looked up): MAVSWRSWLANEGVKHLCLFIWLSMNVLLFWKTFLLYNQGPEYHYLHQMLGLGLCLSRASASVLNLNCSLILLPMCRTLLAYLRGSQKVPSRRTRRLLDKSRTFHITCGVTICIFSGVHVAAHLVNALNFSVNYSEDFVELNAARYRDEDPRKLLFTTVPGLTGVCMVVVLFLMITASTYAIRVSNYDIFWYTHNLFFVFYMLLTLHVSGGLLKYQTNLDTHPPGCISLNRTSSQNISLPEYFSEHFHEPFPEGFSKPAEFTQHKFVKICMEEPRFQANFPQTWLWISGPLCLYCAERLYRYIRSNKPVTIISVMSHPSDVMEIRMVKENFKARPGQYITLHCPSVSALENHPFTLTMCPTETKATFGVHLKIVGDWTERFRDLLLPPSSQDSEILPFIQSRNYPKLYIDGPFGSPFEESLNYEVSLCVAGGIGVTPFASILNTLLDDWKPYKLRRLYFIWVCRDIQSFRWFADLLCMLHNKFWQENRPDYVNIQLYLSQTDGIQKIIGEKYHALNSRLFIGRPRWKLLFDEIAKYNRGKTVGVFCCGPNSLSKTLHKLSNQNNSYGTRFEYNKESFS
NADPH oxidase 5 (Homo sapiens), sequence (Q96PH1 whole entry, looked up): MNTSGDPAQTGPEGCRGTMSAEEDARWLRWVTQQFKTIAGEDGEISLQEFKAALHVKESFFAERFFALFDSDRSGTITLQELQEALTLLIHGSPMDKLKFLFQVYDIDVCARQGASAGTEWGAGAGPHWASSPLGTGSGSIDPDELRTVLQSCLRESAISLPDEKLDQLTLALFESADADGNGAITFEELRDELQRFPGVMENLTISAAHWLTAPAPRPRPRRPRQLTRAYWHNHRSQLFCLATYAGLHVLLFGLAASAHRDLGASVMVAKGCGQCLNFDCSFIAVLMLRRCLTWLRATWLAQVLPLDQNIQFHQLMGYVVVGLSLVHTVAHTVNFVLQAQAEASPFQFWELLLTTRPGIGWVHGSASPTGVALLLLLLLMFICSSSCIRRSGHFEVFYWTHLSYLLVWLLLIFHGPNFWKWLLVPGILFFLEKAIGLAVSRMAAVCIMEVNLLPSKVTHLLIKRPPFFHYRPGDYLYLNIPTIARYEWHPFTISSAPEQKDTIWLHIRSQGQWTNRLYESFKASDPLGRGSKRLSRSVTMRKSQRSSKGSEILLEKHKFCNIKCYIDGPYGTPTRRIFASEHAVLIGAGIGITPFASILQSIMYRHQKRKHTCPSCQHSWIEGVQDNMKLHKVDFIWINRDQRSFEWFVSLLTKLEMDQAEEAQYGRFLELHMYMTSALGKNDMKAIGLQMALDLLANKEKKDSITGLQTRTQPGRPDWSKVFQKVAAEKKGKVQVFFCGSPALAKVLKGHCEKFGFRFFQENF
NADPH oxidase 2 (Homo sapiens), sequence (P04839 whole entry, looked up): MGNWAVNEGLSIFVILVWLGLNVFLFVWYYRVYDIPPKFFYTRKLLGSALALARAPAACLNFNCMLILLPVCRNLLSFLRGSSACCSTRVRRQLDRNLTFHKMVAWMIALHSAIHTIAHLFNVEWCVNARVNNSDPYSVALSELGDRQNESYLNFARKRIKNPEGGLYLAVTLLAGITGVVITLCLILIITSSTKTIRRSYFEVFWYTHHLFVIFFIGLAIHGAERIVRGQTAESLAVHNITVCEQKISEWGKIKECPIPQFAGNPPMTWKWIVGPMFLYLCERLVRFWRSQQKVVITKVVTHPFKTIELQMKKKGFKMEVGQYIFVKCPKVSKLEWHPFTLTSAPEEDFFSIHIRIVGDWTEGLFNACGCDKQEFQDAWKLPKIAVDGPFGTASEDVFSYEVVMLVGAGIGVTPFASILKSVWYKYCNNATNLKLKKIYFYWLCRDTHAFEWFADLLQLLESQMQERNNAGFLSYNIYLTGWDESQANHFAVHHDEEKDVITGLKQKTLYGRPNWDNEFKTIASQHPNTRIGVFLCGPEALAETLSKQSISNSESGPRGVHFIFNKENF

COC(=O)C1=CC(CCCO)=CC(c2cccs2)N(Cc2cccc(OC(F)(F)F)c2)C=C1C(=O)OC (stereo not given)
z-score [1]: -0.504 (inactive)
composite z-score [2]: -0.126
z-score [3]: 4.92 (inactive)
z-score [4]: 1.34 (inactive)
z-score [5]: 0.87 (inactive)
z-score [6]: 0.842 (inactive)
z-score [7]: -0.344
z-score [8]: -0.244 (inactive)
z-score [9]: -0.436 (inactive)
z-score [10]: -0.0441
z-score [11]: -0.855
z-score [12]: 0.543
z-score [13]: 0.896
z-score [14]: -2.69
z-score [15]: -3.76
z-score [16]: 0.996
z-score [17]: 0.000649 (inactive)
z-score [18]: -0.786
z-score [19]: -0.512
z-score [20]: -0.257 (inactive)

N[C@@H](Cc1ccccc1)C(=O)NCc1cn(Cc2ccccc2)nn1
z-score [1]: 0.676 (inactive)
composite z-score [2]: 0.397
z-score [3]: -0.39 (inactive)
z-score [4]: 0.262 (inactive)
z-score [5]: -0.0107 (inactive)
z-score [6]: -0.0074 (inactive)
z-score [7]: 0.0064
z-score [8]: 0.64 (inactive)
z-score [9]: 0.359 (inactive)
z-score [10]: 0.255
z-score [11]: 0.322
z-score [12]: 0.0811
z-score [13]: -0.256
z-score [14]: -0.0838
z-score [15]: -1.11
z-score [16]: 0.178
z-score [17]: -0.0638 (inactive)
z-score [18]: 0.556
z-score [19]: 0.919
z-score [20]: 0.825 (inactive)

C#Cc1cc2ccccc2oc1=O
z-score [1]: -1.44 (inactive)
composite z-score [2]: 0.228
z-score [3]: 3.02 (inactive)
z-score [4]: 0.858 (inactive)
z-score [5]: 0.898 (inactive)
z-score [6]: 0.656 (inactive)
z-score [7]: -0.668
z-score [8]: 0.0724 (inactive)
z-score [9]: -1.35 (inactive)
z-score [10]: -0.807
z-score [11]: -1.35
z-score [12]: -1.04
z-score [13]: -0.651
z-score [14]: -0.932
z-score [15]: -0.414
z-score [16]: -1.5
z-score [17]: 0.272 (inactive)
z-score [18]: 0.923
z-score [19]: -0.99
z-score [20]: -0.629 (inactive)

C=CCNC(=O)[C@@H]1[C@H]2C(=O)O[C@H](c3ccccc3)[C@H](c3ccccc3)N2[C@H](c2ccc(O)cc2)[C@@]12C(=O)N(C(=O)OCCOC)c1ccc(C#CC3=CCCCC3)cc12
z-score [1]: -1.1 (inactive)
composite z-score [2]: 0.319
z-score [3]: 1.78 (inactive)
z-score [4]: 0.836 (inactive)
z-score [5]: -0.942 (inactive)
z-score [6]: 0.313 (inactive)
z-score [7]: 0.0229
z-score [8]: 1.61 (inactive)
z-score [9]: 0.339 (inactive)
z-score [10]: 0.344
z-score [11]: 0.145
z-score [12]: 0.725
z-score [13]: 0.423
z-score [14]: -2.13
z-score [15]: -3.66
z-score [16]: -1.9
z-score [17]: 0.889 (inactive)
z-score [18]: -0.825
z-score [19]: -0.627
z-score [20]: -0.966 (inactive)
